Values joined by “and” are separate entries in the source; they are usually repeats but may differ in a detail not shown here. Identical values can stand only once.

This assay is described as follows: compound effects on lung adenocarcinoma cell viability – A549, calcein-AM fluorescence, 48 h, basal, profiling panel (AID 1162). Note: test concentration not given here. The settings on record: higher = more signal.
In the case of `CO[C@H]1COC(=O)CC=C[C@@H](C)COC(=O)[C@H](CCSC)NC(=O)CC=C[C@@H]1C`, the z-score was -0.875 and -0.577.
Then `C=CCN(CCCCC)C(=O)C1N(C(C)(C)CO)C(=O)C2C(C(=O)O)C3C=CC21O3` (configuration not stated), with -0.777 and -0.44; and `C=CCN1C(=O)[C@]2(O[C@H](CCn3cc(CCO)nn3)[C@@H]([Si](C)(C)c3ccc(OC)cc3)[C@@H]2C)c2cc(N3C(=O)c4cccc5cccc3c45)ccc21`, with -3.83 and -4.13; and `CCC[C@@H]1C[C@@]1(CCC)[C@@H](NC(=O)c1ccc(-c2ccccc2)cc1)c1cccc(Cl)c1`, with -2.26 and 0.247.
Then `C[C@@H]1CC[C@H]2C(=O)O[C@H](CN=[N+]=[N-])CN2[C@H]1c1ccc(Br)cc1`, with -2.47 and 0.677; and `C[C@@H]1CN2[C@@H](CC[C@@H](C)[C@@H]2c2ccc(Br)cc2)C(=O)O1`, with -0.133 and 0.551.
For `COc1ccc(O[C@H]2C=C[C@@H](c3ccccc3)O[C@@H]2COC(=O)CCC(C)=NO[C@H](C)c2cn([C@H](CO)Cc3ccccc3)nn2)cc1`, the z-score was -0.748 and -0.352.
The result for `CON(C)C(=O)c1nnc2c3ccccc3n(S(=O)(=O)c3ccc(C)cc3)c2n1` reads 0.318 and 1.25; that for `COc1ccc(COC(=O)NN=C2C[C@@H](O)[C@@H](O)[C@@H]3[C@@H]4C(=O)N(C(C)(C)C)C(=O)[C@@H]4CC[C@H]23)cc1`, 0.894; that for `COC(=O)C1=C(C)N(Cc2ccccc2)[C@]23O[C@](C(=O)OC)(C(=O)N2[C@@H]1c1ccccc1)[C@@H](C(=O)OC)[C@H]3C(=O)OC`, 1.59 and 1.67.
The result for `C[C@@H]1CC[C@H]2C(=O)NC[C@@H](O)CN2[C@H]1c1ccc(Br)cc1` reads -0.179 and 0.44.
Then `C#CCCCON=C1C[C@@H](O)[C@@H](O)[C@@H]2[C@@H]3C(=O)N(C4CCCCC4)C(=O)[C@@H]3CC[C@H]12`, with -0.0446.

The record behind these values is PubChem BioAssay.
